Reference: PubChem BioAssay AID2177 (The Scripps Research Institute Molecular Screening Center, 2009)
Out of some 320,000 compounds screened, about 1,200 (0.38%) were called active.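 The calls were made as follows: active = inhibition above the screen-wide mean plus 3 SD, limit set per campaign (cut at about 26% in these data); inactive = the rest.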 The full list was thinned out, with actives kept by preference.

Molecular target: Acyl-protein thioesterase 2 (Homo sapiens) (UniProt O95372)
Assay: inhibition of human lysophospholipase 2 – biochemical, fluorescence polarization, FP-Rh probe ABPP, counter-screen for PME1 inhibitor project, primary screen (AID 2177);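 also: 0% = LYPLA2 with DMSO and 100% = wells lacking LYPLA2 enzyme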
Details: recombinant LYPLA2, FP-Rh probe fluorescence polarization; at 5.9 µM; hits give high values

Sequence of Acyl-protein thioesterase 2 (Homo sapiens) (O95372 whole entry, looked up): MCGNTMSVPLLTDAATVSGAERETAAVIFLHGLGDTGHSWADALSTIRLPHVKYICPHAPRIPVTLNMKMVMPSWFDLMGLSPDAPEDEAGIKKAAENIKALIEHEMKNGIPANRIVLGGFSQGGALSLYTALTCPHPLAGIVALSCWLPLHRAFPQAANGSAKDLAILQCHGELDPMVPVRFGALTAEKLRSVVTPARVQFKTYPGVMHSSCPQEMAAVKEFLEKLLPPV

| SMILES | inhibition |
| --- | --- |
| CC1CC(NC(=O)/C(C#N)=C/c2ccc[nH]2)CC(C)(C)C1 (configuration not stated) | 0.74% (inactive) |
| COc1ccc(C(C#N)Nc2ccccc2C)cc1 (configuration not stated) | 2.16% (inactive) |
| CCC(Cc1ccccc1)NS(=O)(=O)c1ccc2c(c1)NC(=O)CS2 (configuration not stated) | 1.66% (inactive) |
| COc1ccc([N+](=O)[O-])cc1C1NN=C(c2cccc3ccccc23)S1 (configuration not stated) | 7.57% (inactive) |
| O=C(CCCN1C(=O)C2C3C=CC(C3)C2C1=O)N1CCN(c2ccccc2)CC1 (configuration not stated) | -3.87% (inactive) |
| CC(=O)Nc1cccc(-c2csc(Nc3cccc(C)n3)n2)c1 | 2.92% (inactive) |
| O=C(c1ccc2c(c1)N(Cc1ccc(F)cc1)C(=O)c1ccccc1S2(=O)=O)N1CCN(c2ccccn2)CC1 | 1.84% (inactive) |
| O=C(Nc1ccccc1F)c1ccc(Cn2cc(Br)cn2)cc1 | -5.94% (inactive) |
| COc1ccc2c(c1)C=CC1(O2)N(CCO)c2ccccc2C1(C)C (configuration not stated) | -20.1% (inactive) |
| COc1ccc(NC(=O)c2ccccc2[N+](=O)[O-])cc1OC | -0.83% (inactive) |
| c1ccc(CSc2ncnc3c2sc2nc(N4CCOCC4)c4c(c23)CCCC4)cc1 | 1.88% (inactive) |
| O=C(CCCN1C(=O)c2cccc3cccc(c23)C1=O)N1CCN(Cc2ccc3c(c2)OCO3)CC1 | 64.2% (active) |
| COc1ccc(NC(=O)CC2SC(N3CCCCC3)=NC2=O)cc1OC (configuration not stated) | -2.51% (inactive) |
| O=C(Cc1ccc(-n2c(=O)[nH]c3ccccc3c2=O)cc1)N1CCN(c2cccc(Cl)c2)CC1 | 50.8% (active) |
| O=C(c1ccc(OC2CCN(Cc3ccccn3)CC2)cc1)N1CCCCCC1 | 3.95% (inactive) |
| O=C(Nc1ccncc1)c1ccccc1[N+](=O)[O-] | 2.96% (inactive) |
| CCC(C)CCN1CCN=C1N(C)C (configuration not stated) | 8.55% (inactive) |
| COc1ccc(C(=O)OCC(=O)NC(=O)CCSc2ccccc2)cc1 | 28.6% (active) |
| O=S(=O)(Nc1ccc2[nH]ncc2c1)c1ccccc1Cl | -3.28% (inactive) |

| SMILES | inhibition |
| --- | --- |
| Cn1c(=O)cc(OCCCC(=O)N2CCN(Cc3ccc4c(c3)OCO4)CC2)c2ccccc21 | 9.58% (inactive) |
| Cc1nn(CC(=O)Nc2ccc3c(c2)OCO3)c(C)c1[N+](=O)[O-] | 3.02% (inactive) |
| O=C(O)c1ccc(/C=N/NC(=S)NCc2ccccc2)cc1 | -7.47% (inactive) |
| COC(=O)c1ccc(S(=O)(=O)N(CCO)Cc2ccccc2)n1C | 7.11% (inactive) |
| OC(COc1ccc2c(c1)CCC2)CN1CCN(c2cccc(Cl)c2)CC1 (configuration not stated) | 20.1% (inactive) |
| Cc1ccc(S(=O)(=O)N(CC(=O)NCc2ccco2)c2ccccc2C)cc1 | -4.36% (inactive) |
| O=C1OCC2=C1C(c1ccccc1)CC(=O)N2c1cccc(F)c1 (configuration not stated) | 0.97% (inactive) |
| CC(=O)c1ccc(N2CCN(C(=O)C3CCN(S(=O)(=O)c4ccc5c(c4)CC(C)N5C(=O)C4CC4)CC3)CC2)cc1 (configuration not stated) | 75% (active) |
| CC(=O)N1c2ccc(S(=O)(=O)N3CCC(C(=O)N4CCN(c5ccccc5)CC4)CC3)cc2CC1C (configuration not stated) | 58% (active) |
| Cc1csc2nc(COC(=O)c3cccc(N(C)C)c3)cc(=O)n12 | 6.85% (inactive) |
| Cc1c(CC(=O)NCC(=O)NCC(=O)O)c(=O)oc2cc3oc4c(c3cc12)CCCC4 | 4.77% (inactive) |
| Cc1cc(C)c(S(=O)(=O)N2CCC(C(=O)OCc3c(C)noc3C)CC2)c(C)c1 | 5.23% (inactive) |
| Cc1nn(Cc2ccccc2)c(C)c1CNC(=O)c1ccc(F)c(S(=O)(=O)N2CCOCC2)c1 | 29.7% (active) |
| N#Cc1cc([N+](=O)[O-])ccc1Oc1cccc(/C=N/NC(=O)c2ccc(Cl)cc2)c1 | 36.9% (active) |
| COc1ccc(N2CCN(C(=O)c3ccc(N4CCCCS4(=O)=O)cc3)CC2)cc1 | 63% (active) |
| O=C(c1ccc(F)c(S(=O)(=O)N2CCOCC2)c1)N(CCc1ccccc1)Cc1ccccc1 | 5.14% (inactive) |
| O=C(Nc1ccc([N+](=O)[O-])cc1)OCCc1ccccn1 | 1.34% (inactive) |
| CC(=O)C12CC(C)=C(C)CC1CC1C3CCC4=CC(=O)CCC4(C)C3CCC12C (configuration not stated) | -4.85% (inactive) |
